Source: PubChem (National Center for Advancing Translational Sciences (NCATS))
HPGD block: blocks human HPGD enzyme activity. P15428. actives 4.3% (n = 150,000). Potency, µM, for the others: at the top dose activity change, negative = inhibition, hits mostly inhibitors. purified HPGD, NADH fluorescence kinetic, PGE2 substrate; active = well fitted inhibition curve with a large enough effect, not every such curve was filed as active; inconclusive = small, poorly fitted or top-dose-only effect, or another doubt; inactive = no such curve, though single readings can be large or run the other way; also: potency is read from the fitted curve at half-maximal effect; % is scaled to controls: 0 for no effect and ±100 for the full control effect
Target sequence (P15428 whole entry, looked up): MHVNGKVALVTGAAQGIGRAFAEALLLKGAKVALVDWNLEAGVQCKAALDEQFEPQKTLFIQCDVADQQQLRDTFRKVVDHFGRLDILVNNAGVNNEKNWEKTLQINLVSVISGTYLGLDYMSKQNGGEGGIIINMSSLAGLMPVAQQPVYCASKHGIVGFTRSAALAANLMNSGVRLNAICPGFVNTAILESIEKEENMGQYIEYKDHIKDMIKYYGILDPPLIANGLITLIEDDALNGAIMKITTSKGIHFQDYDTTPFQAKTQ
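20 nM HPGD preincubated 15 min at room temperature with compound in 50 mM Tris-HCl pH 8, 0.01% Tween 20. Started with 1 mM NAD+ and 30 uM prostaglandin E2; NADH fluorescence (360/450 nm) read 5 times over 30-s intervals, last minus first.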
PNC assembly inh: inhibitors of perinucleolar compartment assembly. PC3M PTB-GFP, PNC prevalence imaging, 16 h; active compounds read low. activity change (PNC), negative = inhibition, % at 10 µM. actives 3.1% (n = 140,000);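 active = readout at or below -70, meaning at least 70% loss of cells showing the perinucleolar compartment, a nuclear body marking cancer cells; inconclusive = readout between -30 and a set limit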;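 also: plate controls were DMSO wells for no effect and camptothecin positive control wells for full effect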
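Compounds are pinned in duplicate onto adhered PC3M cells stably expressing GFP-tagged PTB and incubated 16 h at 37 C. Cells are then fixed, nuclei stained with Hoechst, and PNC-positive cells counted.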
HTT ATP protect: cytoprotection in Huntington HTT-Q103 PC12 cell model; Potency, µM (series often up to 56.4 µM), inactives show cytoprotection (ATP increase), actives largely listed as activators; PC12 HTT-Q103 induced, cytoprotection, ATP luminescence, 40 h; actives 0.14% (n = 230,000); also: potency is read from the fitted curve at half-maximal effect; % of control where 0% means no effect; nearly all actives have a fitted effect of over 45% in size
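PC12 cells stably carrying ecdysone-inducible Htt exon 1 (Q103)–GFP were induced with 100 nM tebufenozide (final) alongside library compounds in a dose series. Cytoprotection was scored as retained ATP by ATPlite luminescence.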
CBFb-RUNX1 inh: blocks binding between human CBF-beta and RUNX1 | Q01196+Q13951 | AlphaScreen CBFb-His/RUNX1-biotin binding, biochemical | Potency, µM (top dose mostly 59.8 µM), for the others: at the highest dose activity, negative = inhibition, most hits filed as inhibitors | 230,000 tested, under 10 active | AID 1477; also: % of control where 0% means no effect
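AlphaScreen binding: CBFb-His and RUNX1-biotin (30 nM each) preincubated 20 min, compound added for 15 min, then nickel and streptavidin beads for 90 min, all at room temperature. Disruption of the interaction by any mechanism counts as activity.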
HTT aggregate: reduces HttQ103-GFP aggregates in PC12 cells; PC12 HttQ103-GFP aggregates, Acumen cytometry, 40 h; Potency, µM (highest dose often 46.1 µM), for the others: at the highest dose activity change, negative = inhibition, usual class: inhibitors; actives 1.1% (n = 220,000); AID 1688; also: potency is read from the fitted curve at half-maximal effect; % is scaled to controls: 0 for no effect and ±100 for the full control effect; nearly all actives have a fitted effect of over 60% in size
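Ecdysone-promoter PC12 model expressing HTT exon 1 Q103 fused to GFP, induced by tebufenozide at 100 nM final. Compounds titrated; aggregates sized 1–25 µm scored on a 488 nm laser cytometer.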
ALDH1A1 block: ALDH1A1 (human) enzyme inhibition | Purified ALDH1A1, NADH fluorescence, propionaldehyde substrate | Potency, µM (series often up to 75.3 µM), for the others: top-dose activity, negative = inhibition, usual class: inhibitors | actives 7.3% (n = 220,000) | AID 1030; active = well fitted inhibition curve with a large enough effect, not every such curve was filed as active; inconclusive = small, poorly fitted or top-dose-only effect, or another doubt; inactive = no such curve, though single readings can be large or run the other way;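 also: potency is read from the fitted curve at half-maximal effect; plate controls were no enzyme wells and a reference inhibitor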
Target sequence (P00352 whole entry, looked up): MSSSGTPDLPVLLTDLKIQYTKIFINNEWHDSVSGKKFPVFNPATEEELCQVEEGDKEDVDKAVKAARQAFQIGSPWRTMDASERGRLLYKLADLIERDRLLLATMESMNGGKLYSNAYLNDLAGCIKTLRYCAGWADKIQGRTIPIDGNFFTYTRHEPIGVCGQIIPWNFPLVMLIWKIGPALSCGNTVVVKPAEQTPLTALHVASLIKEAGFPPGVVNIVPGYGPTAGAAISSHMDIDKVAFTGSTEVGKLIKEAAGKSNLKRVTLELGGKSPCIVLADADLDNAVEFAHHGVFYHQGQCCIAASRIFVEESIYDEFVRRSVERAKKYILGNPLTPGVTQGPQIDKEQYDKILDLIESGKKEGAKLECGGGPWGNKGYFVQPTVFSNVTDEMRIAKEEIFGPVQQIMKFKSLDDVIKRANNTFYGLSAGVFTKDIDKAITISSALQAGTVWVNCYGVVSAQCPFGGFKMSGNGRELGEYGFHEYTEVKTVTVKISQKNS
Starred values were filed as active, the others as inactive; ? = inconclusive; · = no result shown; [ ] = another dose, or the depositor's remark. Hits are enriched below; roughly 11% of the tested compounds scored in any of these assays. Unless noted, calls follow the shape of the dose curve; as a rule, active = well fitted curve in the direction sought with a large enough effect; inconclusive = small, poorly fitted or top-dose-only effect, or another doubt; inactive = no such curve, though single readings can be large; an effect the other way counts as inactive or inconclusive.

SMILES	HPGD block	PNC assembly inh	HTT ATP protect	CBFb-RUNX1 inh	HTT aggregate	ALDH1A1 block
O=C(CSc1n[nH]c(-c2cccs2)n1)N1CCCc2ccccc21	6.3µM*	4	-9%	-1%	2%	-3%
CC1CC(C)(C)Nc2ccc(OC(=O)c3ccco3)cc21 (centres undefined)	-26%	41	-109%	-23%	-26%[9.22 µM]	?
O=C(Cc1ccccc1)NCCSCc1ccc(Cl)cc1	32µM*	-7	-11%	1%	1%	?
c1ccc(-c2nc(CSc3n[nH]c(-c4cccs4)n3)cs2)cc1	4µM*	?	-41%	-5%	?	?
S=C1SCN(CC2CC2)CN1CC1CC1	·	·	-37%[10 µM]	3%	15%[9.22 µM]	·
C=C1C(=O)[C@]23[C@H](O)[C@H]1CC[C@H]2[C@@]12COC3(O)[C@H](O)[C@@H]1C(C)(C)CC[C@@H]2O	?	·	·	-7%	·	9%
C=CCNC(=O)CN(c1ccc(F)cc1)S(=O)(=O)c1ccc(OC)cc1	-6%	15	-4%	2%	10%	8%
CC[C@@]12CCCN3CCc4c(n(c5ccccc45)[C@](O)(C(=O)OC)C1)C32 (some centres undefined)	-5%	·	30%	13%	13%	-6%
CC(C)(C)C1=Nn2c(nnc2-c2n[nH]c3c2CCC3)SC1	16µM*	?	-5%[0.074 µM]	-4%	-10%	?
Cc1ccc(C)c(C(=O)COc2ncnc3ccccc23)c1	·	·	·	?	-8%	-7%
C=CCn1cc(C(=O)NCC2CCCO2)c(=O)c2cc(S(=O)(=O)N3CCCCCC3)ccc21 (centres undefined)	-11%	-2	-23%[0.074 µM]	2%	-14%	13µM*
CCCCCCn1c(CN2CCN(C)CC2)nc2c1c(=O)n(C)c(=O)n2C	-14%	-122*	-12%	-16%	-24%	4%
CCN(CC)S(=O)(=O)c1ccc(NC(=O)CSc2cccc[n+]2[O-])cc1	-12%	14	8%	2%	11%	22µM*
COCCn1c(=O)c(-c2ccc(OC)cc2)nc2cnc(Oc3ccc(OC)cc3)nc21	-9%	·	6%	·	·	?
CCN(CC)C(=O)c1ccc(S(=O)(=O)N2CCC(c3nc4ccccc4s3)CC2)cc1	-21%	-100*	7%[10 µM]	-4%	?	-5%
C/C(CC(=O)Nc1cc(Cl)ccc1Cl)=N\NC(N)=S	-6%	45	-15%	-2%	-7%	13µM*
CC(C)(C)c1ccc(OCC2CO2)cc1 (centres undefined)	-12%	·	-18%	4%[21.7 µM]	·	-6%
CCn1c(SCC(=O)N2CCc3ccccc32)nnc1-c1ccncc1	-12%	?	-21%[0.074 µM]	12%	7%	-2%
NS(=O)(=O)c1cccc(NC(=O)COC(=O)C2(c3cccc(F)c3)CCCC2)c1	-20%	-6	14%[10 µM]	-1%	5%	?
c1nc(NCC2(N3CCOCC3)CCCCC2)c2ccsc2n1	-18%	-100*	-21%[0.074 µM]	-8%	-16%	4%
CCOc1ccc(N2C(=O)CS/C2=C(\C(Cl)=C(Cl)Cl)[N+](=O)[O-])cc1	-5%	50	-6%	?	?	22µM*
Cc1cc2c(=O)n(Cc3ccco3)c(SCC(=O)N3CCCc4ccccc43)nc2s1	-12%	-5	7%	-18%	?	11µM*
CCCc1ccc(C(=O)NNc2ccccc2F)cc1	·	·	2%[10 µM]	5%	8%[9.22 µM]	·
C/C=C/Cn1c(SCc2ccc(C)cc2)nc2c1c(=O)[nH]c(=O)n2C	14µM*	?	-35%[10 µM]	7%	-8%	?
COc1cc(-c2nnc(SCC(=O)c3ccc(C)cc3)o2)cc(OC)c1OC	-6%	?	8%[10 µM]	12%	5%	28µM*
SMILES	HPGD block	PNC assembly inh	HTT ATP protect	CBFb-RUNX1 inh	HTT aggregate	ALDH1A1 block
O=C(Cc1ccccc1)Nc1ccccc1C(=O)Nc1ccccc1	?	-120*	·	2%	-26%	11%
CCOc1cc(/C=N/NC(=O)CNc2cccc(C)c2)ccc1OC(=O)c1ccccc1	-15%	?	-15%	-13%	11%	3%
Cc1ccc(S(=O)(=O)NC(=O)NC2CCCCC2)cc1	·	·	-21%	·	20%	·
Cc1cnc(C(=O)O)cn1	·	·	17%	·	-14%	·
Cc1ccc(S(=O)(=O)NCC2CCC(C(=O)NCc3ccccn3)CC2)cc1 (centres undefined)	·	·	-15%	3%	10%	7.9µM*
O=c1c(O)c(-c2ccc(O)c(O)c2)oc2c(OC[C@H]3O[C@@H](O)[C@@H](O)[C@H](O)[C@@H]3O)c(O)cc(O)c12	·	·	0%	·	·	·
CC(C)CC(=O)NC(=S)Nc1ccccc1C(=O)Nc1ccccc1	-15%	7	4%	0%	-6%	10µM*
CCCNCC1COc2ccccc2O1 (centres undefined)	-16%	11	-19%	0%	2%[9.22 µM]	12%
Cc1nn(C)c2nc(NNC(=O)Nc3cc(Cl)nc(Cl)c3)cc(C(C)C)c12	-9%	·	·	3%	·	4%
CC(C)(C#CCN1CCCCC1)OCCOC(c1ccccc1)c1ccccc1	-3%	?	-8%[10 µM]	7%	-11%	-14%
CCc1ccc(C(=O)NN(C(=O)c2ccc(CC)cc2)C(C)(C)C)cc1	25µM*	32	·	9%	0%	-2%
Cc1[nH]c(=O)[nH]c(=O)c1S(=O)(=O)N(C)Cc1ccccc1	-7%	-106*	1%	0%	9%	6%
O=c1onc2cnc3ccccc3n12	?	·	-44%	14%	·	?
O=C(Cc1cccs1)Nc1ccc(S(=O)(=O)N2CCCC2)cc1	·	·	20%[10 µM]	-1%	10%[9.22 µM]	13µM*
O=C(Nc1ccc(Cl)cc1-c1nc2ccccc2s1)c1ccco1	·	9	-2%	13%	-1%	-3%
O=C(COC(=O)/C=C/c1ccc(Cl)cc1)NCCC1=CCCCC1	-16%	-90*	·	-3%	0%	8%
CC(C)c1ccccc1NC(=O)c1ccco1	7%	-96*	4%	0%	-5%	-8%
CCOC(=O)NC(NC(=O)OCC)C(=O)c1ccccc1	-8%	?	19%	3%	16%	12%
CCCn1cc(SCC(=O)NCc2ccco2)c2ccccc21	18µM*	-22	4%[10 µM]	2%	0%	?
